Assay outcomes deposited in PubChem by several laboratories.
The entries come from a sample that favours hits as a whole.
hDAT+cocaine: human DAT dopamine uptake with cocaine, either direction; LLC-PK1 hDAT cells, [14C]-dopamine uptake with cocaine IC80; actives deviate in either direction; B-score at 10 µM; 110,000 compounds, 1.3% hits; AID 449768;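 active = Z score or B-score, a plate-position-corrected score, falls beyond the plate's 99.7% confidence bounds, in either direction; inactive = both scores lie inside the 99.7% bounds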
BAP1 block: blocks human BAP1 ubiquitin-AMC hydrolysis | Q92560 | 72,000 compounds, 0.48% hits | recombinant BAP1, Ub-AMC hydrolysis fluorescence kinetic; active compounds read low | calls only at 20 µM;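 active = activity remaining at or below 50% of control, provided the compound also passes the data quality filters; inactive = the rest, including low values that fail the filters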
D1 mod: allosterically modulates the human D1 dopamine receptor. HEK293 D1, CRE-luciferase, dopamine EC30 potentiation; actives deviate in either direction. B-score at 10 µM. 58,000 compounds, 5.9% hits. AID 641;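 active = luminescence count or its row- and column-corrected plate score outside the 99.7% band of the plate's sample wells, on either side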
Target sequence (P21728 whole entry, looked up): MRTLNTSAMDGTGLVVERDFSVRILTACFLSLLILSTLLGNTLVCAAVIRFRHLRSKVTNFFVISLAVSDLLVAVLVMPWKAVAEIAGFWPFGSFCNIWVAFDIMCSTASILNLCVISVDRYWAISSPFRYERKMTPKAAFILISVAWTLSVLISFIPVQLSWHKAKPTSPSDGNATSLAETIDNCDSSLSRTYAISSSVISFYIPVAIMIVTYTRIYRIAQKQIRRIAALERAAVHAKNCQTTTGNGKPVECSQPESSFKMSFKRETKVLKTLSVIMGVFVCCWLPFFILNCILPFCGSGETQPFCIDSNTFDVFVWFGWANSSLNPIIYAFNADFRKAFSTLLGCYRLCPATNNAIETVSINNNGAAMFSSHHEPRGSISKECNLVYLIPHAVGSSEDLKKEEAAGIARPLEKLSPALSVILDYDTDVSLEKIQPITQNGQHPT
Of the large screens only hits and unclear results are named; the others gave an inactive call; ! = not confirmed by another sample.

Cc1c2c(nc3c(C(=O)NC4CC4)cnn13)CCCC2	none
C=CCOC(=O)c1[nH]c2c(c1C)C(=O)CC(c1ccco1)C2 (stereo not drawn)	none
CCN(CC)c1ccc(NC(=O)CN2CCN(c3ccc(F)cc3)CC2)cc1	none
COc1ccc(/C=N/n2cc(-c3ccccc3)nc2N)cc1	none
COc1ccc(-c2nn3c(-c4ccccn4)nnc3s2)cc1OC	none (no result: D1 mod)
CCOC(=O)CCc1c(C)c(C#N)c2nc3ccccc3n2c1-n1ccnc1	none
Cc1ccccc1Nc1c(N)c(=O)oc2ccccc12	hDAT+cocaine -7.7 (no result: BAP1 block, D1 mod)
CCOC(=O)c1ccccc1-n1c(C)cc(C2N=C(N)Nc3nc4ccccc4n32)c1C (stereo not drawn)	none (no result: BAP1 block, D1 mod)
COC(=O)c1ccccc1NC(=O)CSc1ccc(C)cc1	none (no result: BAP1 block, D1 mod)
COc1ccc(-c2nn3c(-c4cccc(C)c4)nnc3s2)cc1OC	D1 mod 17
COc1ccc(C(=O)OCCN2C(=O)c3ccccc3C2=O)cc1	none
CCOC(=O)c1ccc(Nc2ncc([N+](=O)[O-])cc2[N+](=O)[O-])cc1	none (no result: hDAT+cocaine, D1 mod)
O=S(=O)(c1cccs1)N1CN(Cc2ccccc2)c2nc3ccccc3nc21	none (no result: BAP1 block, D1 mod)
Cc1ccc2nc3c(cc(C#N)c(=O)n3CC3CCCO3)c(=O)n2c1 (stereo not drawn)	D1 mod -3.6
Cc1ccc(-c2cc(C(=O)NCc3cccnc3)no2)cc1	none (not shown: BAP1 block)
O=C(Oc1ccccc1)c1ccc(-c2ccccc2)cc1	none (no result: hDAT+cocaine, D1 mod)
CC(=O)n1nc(-c2cccnc2)nc1N	none (no result: D1 mod)
Cn1c(=O)c(C(=O)Nc2cccnc2)c(O)c2ccccc21	none (no result: hDAT+cocaine)
CC(=O)c1ccc(Oc2ncnc3sccc23)c(CN2CCOCC2)c1	hDAT+cocaine -7.9
O=C(CN1CCN(S(=O)(=O)c2cc(Cl)ccc2Cl)CC1)Nc1ccc2c(c1)OCCO2	hDAT+cocaine 1.8!
CCN(CC)c1ccc(NC(=O)CN2CCN(CC(=O)Nc3ccccc3F)CC2)cc1	hDAT+cocaine 2.5
COc1ccc(CNC(=O)C2CC(c3ccc(OC)cc3)=NO2)cc1 (stereo not drawn)	hDAT+cocaine -3.4
COc1ccc(NC(=O)CSc2nnc(-c3ccccn3)n2N)cc1	hDAT+cocaine 2.5 (no result: BAP1 block)
Cc1noc(C)c1COc1cccc(C(=O)OCCOc2ccc(F)cc2)c1	none (not shown: BAP1 block)
CC1CCN(C(=O)COc2ccc(Br)cc2)CC1	none (no result: hDAT+cocaine, D1 mod)
CCOC(=O)c1c(NC(=O)CCC(=O)O)sc2c1CCC2	none (no result: hDAT+cocaine, D1 mod)
COc1ccc(-c2nn3c(C4CCCCC4)nnc3s2)cc1OC	none (no result: D1 mod)
O=C(Oc1ccc(-c2ccccc2)cc1)c1ccc([N+](=O)[O-])cc1	none (no result: hDAT+cocaine, D1 mod)
CCC(=O)Nc1cccc(C(=O)c2ccccc2)c1	none
CCOC(=O)C(NC(C)=O)C(O)c1cccc(N)c1 (stereo not drawn)	none (no result: hDAT+cocaine, D1 mod)
O=C(Cc1ccccc1)Nc1cccc2c1C(=O)c1ccccc1C2=O	none (no result: hDAT+cocaine, D1 mod)
CCC(C)[C@H](NC(=O)N1CCN(c2cccc(C(F)(F)F)c2)CC1)C(=O)OC (stereo partly drawn)	hDAT+cocaine 3.23 (no result: BAP1 block, D1 mod)
CCn1c(-c2ccc(N)cc2)nc2ccccc21	none
CCC(c1nnnn1Cc1ccco1)N(CCc1ccccc1)Cc1cc2cc(C)ccc2[nH]c1=O (stereo not drawn)	none (not shown: BAP1 block)
COc1ccc(C(=O)NCC(c2cccnc2)N2CCN(c3ccc(F)cc3)CC2)cc1OC (stereo not drawn)	none (no result: D1 mod)
O=C(CSc1nc2ccccc2c(=O)n1-c1ccc(F)cc1)NCc1ccco1	none (no result: BAP1 block, D1 mod)
CCCC(=O)C1=C(O)C(C(=O)OC)C(C)(C)CC1=N (stereo not drawn)	hDAT+cocaine -3.2
Cc1ccc(N)cc1CN1CCCC1=O	hDAT+cocaine -1.9
O=C(Nc1ccc(NC(=O)C2CCCCC2)cn1)c1ccco1	D1 mod -3.24
CCOC(=O)c1ccc(N2C(=O)c3ccccc3C2=O)cc1	none (no result: hDAT+cocaine, D1 mod)
COc1ccc(S(=O)(=O)N2CCc3ccccc32)cc1C(=O)OCc1c(C)noc1C	none (no result: D1 mod)
O=C1NC(=S)N/C1=C/c1cccc([N+](=O)[O-])c1O	none (no result: BAP1 block, D1 mod)
CN(C)S(=O)(=O)c1cccc(C(=O)NCc2ccco2)c1	none
COc1ccc(N2CCN(C(=O)CCNS(=O)(=O)c3cccs3)CC2)cc1	hDAT+cocaine 11.1 (no result: BAP1 block, D1 mod)
COc1ccccc1-n1c(CNC(=O)c2ccc(S(=O)(=O)N(C)C)cc2)n[nH]c1=S	none (no result: hDAT+cocaine, D1 mod)
COc1ccc(C(=O)Nc2cccc(NC(=O)c3ccco3)c2)cc1OC	none (no result: hDAT+cocaine, D1 mod)
COc1ccc2cc(CN(Cc3cccnc3)Cc3nnnn3Cc3ccccc3)c(=O)[nH]c2c1	hDAT+cocaine 2.2
CCOC(=O)c1[nH]c2ccccc2c1NC(=O)C1CCCC1	D1 mod 6.86
CCOC(=O)c1nc(N2CCN(C(=O)OCC)CC2)c2c3c(sc2n1)CCCC3	hDAT+cocaine 3.2 (not shown: BAP1 block, D1 mod)
CCOC(=O)c1c(NC(=O)c2ccc(F)cc2)sc(C)c1C	none (no result: hDAT+cocaine, D1 mod)
COc1ccc(-c2nc3ccccc3o2)cc1NC(=O)c1ccc(C(C)C)cc1	none (no result: hDAT+cocaine, D1 mod)
CCCOC(=O)C1=C(C)N(C)C(=O)NC1c1ccc(O)c(OC)c1 (stereo not drawn)	none (no result: hDAT+cocaine, D1 mod)
CCc1ccc(C(=O)Nc2nnn(CC)n2)cc1	D1 mod -4.5
CCOc1ccccc1N(CC(=O)Nc1ccccc1C(=O)O)S(C)(=O)=O	none
CCOC(=O)c1[nH]c2ccccc2c1NC(=O)CC(C)(C)C	none
Nc1c(C(=O)N2CCOCC2)sc(=S)n1-c1ccccc1	none
COc1ccc(Oc2coc3c(CN(C)C)c(O)ccc3c2=O)cc1	D1 mod -4.3 (no result: BAP1 block)
CC(C)c1nc(SCc2c(F)cccc2Cl)c2c(=O)n(C)c(=O)n(C)c2n1	hDAT+cocaine 3.3, D1 mod -3.7
N#CC1=C(N)SC(N)=C(C#N)C1c1cccc(Oc2ccccc2)c1	none
CCOC(=O)/C=C(\C)Nc1cc(C)nn1-c1ccccc1	D1 mod -4.79
Cc1nn(-c2ccccc2)c(=S)n1-c1ccccc1	none
O=C(CSc1ccc2ccccc2c1)Nc1cccc(C(F)(F)F)c1	none (no result: hDAT+cocaine, D1 mod)
CN1CCN(c2ccc(Cl)cc2NC(=O)c2ccc(S(=O)(=O)N(C)C)cc2)CC1	none (no result: BAP1 block, D1 mod)
CCOC(=O)c1c(C)c(C(=O)Nc2ccc3c(c2)OCCO3)c(C)n1C	none
Cc1ccc2nc3c(cc(C#N)c(=O)n3CCN3CCOCC3)c(=O)n2c1	none (not shown: hDAT+cocaine, BAP1 block)
c1ccc(-c2nnc(-c3ccccn3)nn2)nc1	D1 mod -5.5 (no result: hDAT+cocaine, BAP1 block)
COc1ccccc1N(CC(=O)N1CCCCCC1)S(C)(=O)=O	none (no result: BAP1 block)
COc1cccc(NC(=O)c2ccc3c(c2)N(CC(=O)N2CCCCC2)C(=O)C(C)(C)O3)c1	hDAT+cocaine 3.1
CC(C)C(=O)Nc1ccc(NC(=O)c2ccccn2)cn1	D1 mod -4.92 (no result: BAP1 block)
COc1ccc(OC)c(C2C(C(C)=O)=C(O)C(=O)N2CCN2CCOCC2)c1 (stereo not drawn)	none
Cc1ccc(OCc2nnc(SCC(=O)Nc3sc(C)c(C)c3C#N)n2C)cc1	none
Cc1cc(C)n(-c2nc3c(c(=O)[nH]c(=O)n3C)n2Cc2ccc(F)cc2)n1	none
O=C(c1ccccc1N1C(=O)c2cccc3cccc(c23)C1=O)N1CCOCC1	none (no result: hDAT+cocaine, D1 mod)
Cc1ccc(-n2nc3cc(C)c(NC(=O)COc4ccc5ccccc5c4)cc3n2)cc1	none (no result: hDAT+cocaine, D1 mod)
Cc1cccc(-n2c(O)c(C=Nc3c(C)n(C)n(-c4ccccc4)c3=O)c3ccccc3c2=O)n1	hDAT+cocaine 3.83
CCOC(=O)c1cnn(-c2ccccn2)c1N	none
O=C1CCCC2=C1C(c1ccco1)Nc1ccc(C(=O)c3ccccc3)cc1N2 (stereo not drawn)	hDAT+cocaine 3.7
c1ccc(Cc2nnc3sc(-c4ccc5c(c4)OCO5)nn23)cc1	D1 mod 6.2 (not shown: BAP1 block)
